Screening data from PubChem.
Rango dissoc inh: inhibition of RanGTP-driven Rango-importin beta dissociation; AID 540253; hit rate 0.071% among 340,000; Potency, µM (titrated, usually from 46.1 µM); Biochemical FRET Rango-importin beta, RanGTP-induced dissociation; calls by dose curve; note: nearly all actives have a fitted effect of over 45% in size
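FRET read at 45 min, room temperature: inhibitors block the CFP/YFP signal rise when RanGTP (0.6 uM Ran, 2 mM GTP, 0.2 uM RCC1) frees Rango (0.1 uM) from importin beta (0.25 uM). Pre-read after 5 min compound exposure flags interference.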
S-ASM inh: blocks human secretory acid sphingomyelinase; P17405; placental ASM, HMU-PC fluorogenic substrate, 60 min; Potency, µM (highest dose often 57.5 µM), usual class: inhibitors; hit rate 0.006% among 340,000; AID 504937
Target sequence (P17405 47-631 limits assumed): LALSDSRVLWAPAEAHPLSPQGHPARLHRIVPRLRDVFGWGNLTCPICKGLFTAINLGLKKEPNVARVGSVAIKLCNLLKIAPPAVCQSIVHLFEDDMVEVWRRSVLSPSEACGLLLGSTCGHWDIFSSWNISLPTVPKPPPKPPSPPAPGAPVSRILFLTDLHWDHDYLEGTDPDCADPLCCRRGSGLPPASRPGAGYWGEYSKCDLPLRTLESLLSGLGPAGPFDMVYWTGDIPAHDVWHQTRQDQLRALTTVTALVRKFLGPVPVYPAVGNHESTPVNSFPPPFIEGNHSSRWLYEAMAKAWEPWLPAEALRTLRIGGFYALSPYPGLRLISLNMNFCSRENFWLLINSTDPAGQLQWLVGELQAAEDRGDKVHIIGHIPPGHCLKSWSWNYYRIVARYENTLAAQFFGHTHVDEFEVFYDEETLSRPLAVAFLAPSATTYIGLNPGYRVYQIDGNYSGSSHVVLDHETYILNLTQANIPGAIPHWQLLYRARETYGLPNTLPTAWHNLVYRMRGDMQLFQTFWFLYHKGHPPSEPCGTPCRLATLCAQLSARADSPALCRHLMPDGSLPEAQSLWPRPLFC
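Human placenta-derived ASM enzyme was preincubated with compound for 10 minutes at room temperature, then given fluorogenic substrate HMU-PC0 (9 uM final) for 60 minutes at 37 °C; a pH 10 stop preceded fluorescence reading at Ex 386/Em 447 nm.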
Rango-impB inh: prevents formation of the Rango-importin beta complex; Q14974; Rango CFP/YFP FRET sensor + importin beta, 45 min; Potency, µM (titrated, usually from 92.2 µM); hit rate 0.031% among 340,000; AID 540263; calls by dose curve; note: nearly all actives have a fitted effect of over 15% in size
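Inhibition scored from the CFP 486 nm/YFP 530 nm FRET ratio 45 min after adding 0.125 microM importin beta to 50 nM Rango biosensor preincubated 5 min with compound (room temperature, PBS with DTT, Tween-20, BSA). No-importin wells as positive control.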
Abeta yeast res: compounds reversing amyloid beta toxicity in yeast; yeast expressing A-beta42, growth rescue, OD600, 48 h; response scale: 0% DMSO, 100% iron-clioquinol control; Potency, µM (highest dose often 46.1 µM), actives largely listed as activators; hit rate 0.063% among 410,000; AID 1347071; note: nearly all actives have a fitted effect of over 55% in size
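Yeast A-beta toxicity model in growth medium with pinned compounds, 48 h at 30 C; growth read as absorbance at 600 nm. Normalized to FeCl3/clioquinol equimolar mix (positive) and DMSO (negative).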
TDP43 rescue: inhibitors of TDP-43 toxicity in yeast; TDP-43 expressing yeast growth rescue, BacTiter-Glo, 24 h; hit rate 1.8% among 410,000; AID 652104; Potency, µM (highest dose often 46.1 µM), actives largely listed as activators; note: nearly all actives have a fitted effect of over 50% in size
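Readout is BacTiter-Glo luminescence of cell growth, so inhibitors register as activators. TDP-43-expressing yeast at OD600=0.02 in galactose medium, after raffinose pregrowth to mid-log, were incubated with compound for 24 hr at 30 deg C.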
aSyn yeast inh: inhibitors of alpha-synuclein toxicity in yeast; Yeast expressing alpha-synuclein, growth rescue, BacTiter-Glo, 24 h; Potency, µM (highest dose often 46.1 µM), hits mostly activators; hit rate 0.14% among 370,000; AID 652106; note: nearly all actives have a fitted effect of over 65% in size
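Readout is rescue of growth in alpha-synuclein-expressing yeast, so inhibitors of toxicity appear as activators. Growth after 24 hr at 30 deg C in galactose medium is quantified by luminescence.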
Each line names hits and unclear results; the compound was inactive in the other large screens. The list is not random: actives were taken first. Their share in the collection is about 2%. Unless noted, calls come from the whole dose curve; as a rule, active = well fitted curve in the direction sought with a large enough effect; inconclusive = small, poorly fitted or top-dose-only effect, or another doubt; inactive = no such curve, though single readings can be large; an effect the other way counts as inactive or inconclusive.

Cc1ccc(C(C)C)c(OCc2ccc(C(=O)N/N=C/c3cccc(O)c3O)cc2)c1	Abeta yeast res inconclusive, TDP43 rescue 12.6µM, aSyn yeast inh 12.6µM
COCCNc1nc(-c2ccc(Cl)cc2C)c2sccc2n1	TDP43 rescue 22.4µM (no result: Rango dissoc inh, S-ASM inh, Rango-impB inh)
CC1CCN(C(=O)CCNS(=O)(=O)c2ccc(Br)cc2)CC1	aSyn yeast inh 3.55µM
COc1ccc([C@H]2CC(=O)C=C(c3cccc(CO)c3)C2)cc1OC	none
CCCCc1nn2c(C)c(-c3ccc(OCC)cc3)nc2s1	TDP43 rescue 22µM (no result: Rango dissoc inh, S-ASM inh, Rango-impB inh, aSyn yeast inh)
O=C1C=C(c2ccccc2)C[C@@H](c2ccc(Cl)cc2)C1	TDP43 rescue 20µM
CC(=O)N1N=C(c2ccc(Br)cc2)CC1c1cn(C)c2ccccc12 (stereo not given)	Rango dissoc inh inconclusive, Rango-impB inh inconclusive, TDP43 rescue 25µM, aSyn yeast inh inconclusive
CCOC(=O)c1sc(Nc2ccc(Br)cc2)nc1C	TDP43 rescue 16µM
OC(c1cccc(Cl)c1)c1nc(-c2ccccc2)cs1 (stereo not given)	TDP43 rescue 14µM, aSyn yeast inh inconclusive (no result: Rango dissoc inh, S-ASM inh, Rango-impB inh)
CC(C)c1ccc(C(=O)CSc2n[nH]c(-c3ccncc3)n2)cc1	TDP43 rescue 35.5µM
Cc1cccc(NC(=O)c2cccc(S(=O)(=O)N(C)C3CCCCC3)c2)n1	TDP43 rescue 20µM (no result: Rango dissoc inh, S-ASM inh, Rango-impB inh)
CCC(=O)N1N=C(c2ccc(C)o2)CC1c1ccc(OC)cc1 (stereo not given)	none
CN(C1CCCCC1)S(=O)(=O)c1cccc(C(=O)Nc2ccccn2)c1	TDP43 rescue 17.8µM
COc1ccc(C[C@@H]2C(=O)N[C@H](C)C(=O)N(C)[C@@H]3Cc4ccc(cc4)Oc4cc(ccc4O)C[C@H](C(=O)N[C@@H](C)C(=O)N[C@H](C)C(=O)N2C)N(C)C3=O)cc1	none (no result: Rango dissoc inh, S-ASM inh, Rango-impB inh, Abeta yeast res, TDP43 rescue)
CC(=NNC(=S)N1CC2CCC(CC2)C1)c1ccccn1	TDP43 rescue 22µM (no result: Rango dissoc inh, S-ASM inh, Rango-impB inh)
COc1ccccc1N(C)S(=O)(=O)c1ccc(Cl)c(C(=O)Nc2cccc(C)n2)c1	none
CC(C(=O)O)N1C(=O)/C(=C/c2cccn2C)SC1=S (stereo not given)	Rango dissoc inh 2.6µM, Rango-impB inh inconclusive
CCc1cccc(NC(c2ccccc2)c2nnc(-c3ccccc3F)o2)c1 (stereo not given)	none (no result: Rango dissoc inh, S-ASM inh, Rango-impB inh, aSyn yeast inh)
CCCCOc1ccc(-c2nnc(-c3ccncc3)o2)cc1	Rango-impB inh inconclusive, TDP43 rescue 20µM
C/C(=N\NC(=O)c1ccccc1Cl)c1ccccn1	none
O=C(Nc1ccccn1)c1cccc(S(=O)(=O)N2CCCCC2)c1	none
CC(=O)CSc1nnc2cc(C)c3cc(C)cc(C)c3n12	none (no result: Rango dissoc inh, S-ASM inh, Rango-impB inh, aSyn yeast inh)
O=C(c1ccc2ncsc2c1)N1CCN(c2ccccc2Cl)CC1	TDP43 rescue 10µM
CCCCCCCCc1nc(=S)[nH][nH]1	TDP43 rescue 13µM
COc1ccc(NN=Nc2ccc([N+](=O)[O-])cc2)cc1	Rango-impB inh inconclusive, Abeta yeast res inconclusive, TDP43 rescue 18µM
CCOC(=O)c1sc(NC(=O)Nc2ccccc2F)nc1C	none
O=C(CCS(=O)(=O)c1cc(Br)cc2c1N(C(=O)C1CC1)CC2)N1CCN(c2cccc(C(F)(F)F)c2)CC1	none (no result: Rango dissoc inh, S-ASM inh, Rango-impB inh, aSyn yeast inh)
CCOc1ccc(C(=O)Cn2c(=O)n3nc(CCn4nc(C)cc4C)nc3c3cc(OC)c(OC)cc32)cc1	none (no result: Rango dissoc inh, S-ASM inh, Rango-impB inh, aSyn yeast inh)
Cc1ccc(-c2noc(CN(C3CCCCC3)S(=O)(=O)c3ccc(Cl)cc3)n2)cc1	none (no result: Rango dissoc inh, S-ASM inh, Rango-impB inh, aSyn yeast inh)
CC1(C(=O)Nc2nc3ccccc3s2)CC1(Br)Br (stereo not given)	Abeta yeast res inconclusive, TDP43 rescue 10µM
CCCCn1c(=NC(=O)C(C)(C)Oc2ccc(Cl)cc2)c(C(=O)OCC)cc2c(=O)n3ccccc3nc21	none (no result: Rango dissoc inh, S-ASM inh, Rango-impB inh, aSyn yeast inh)
COc1ccc(-n2c(SCC(=O)O)nc3sc4c(c3c2=O)CCC4)cc1	none
COCCn1c(SCC(=O)c2ccc(C)cc2C)nc2cc(C(=O)NC3CCCC3)ccc2c1=O	none (no result: Rango dissoc inh, S-ASM inh, Rango-impB inh, aSyn yeast inh)
COc1cc(C(=O)N2CCN(c3cccc(C)c3C)CC2)cc(OC)c1OC	TDP43 rescue 22µM
Cc1ccc(NC(=O)CN2C(=O)COc3ccc(S(=O)(=O)N4CCOCC4)cc32)c(Cl)c1	none (no result: Rango dissoc inh, S-ASM inh, Rango-impB inh, aSyn yeast inh)
CCCC(=O)N1N=C(c2ccccc2)CC1c1cn(C)c2ccccc12 (stereo not given)	TDP43 rescue inconclusive
CN(C)c1ccc(/C=C2\C=Cc3ccccc32)cc1N	none (no result: Rango dissoc inh, S-ASM inh, Rango-impB inh, Abeta yeast res, TDP43 rescue)
